Source: the supplement of paper PMC10849652
The full data set covers some 7,900 targets. This sample favours those with a hit. About 0.6% of all pairs of compound and target were hits.

Compound: c1cn2cc(-c3ccc4cn[nH]c4c3)nc(Nc3ccc(N4CCOCC4)cc3)c2n1 [entospletinib]
Test: log2 fold change, soluble protein after heating vs DMSO (PISA); higher = thermal stabilisation; K562 cells, 10 uM, 30 min; active = over 0.2 and 3.5 SD of the protein, either way, in both replicates (recomputed)
How it was run: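 Soluble protein was quantified by TMTpro 16plex LC-MS/MS after channel sums were equalised. It was obtained as the supernatant after 21,000xg for 90 min from pooled aliquots of K562 cells (2×10^6 cells/mL, 10 μM compound, 30 min) heated for 3 min across 48°C-58°C and extracted in PBS with 0.5% NP-40 at 4°C. Thermal stability values are relative to control samples and come from duplicates. They are given as log2 fold changes.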

Sequence of UniProt P49189 (P49189 whole entry, looked up): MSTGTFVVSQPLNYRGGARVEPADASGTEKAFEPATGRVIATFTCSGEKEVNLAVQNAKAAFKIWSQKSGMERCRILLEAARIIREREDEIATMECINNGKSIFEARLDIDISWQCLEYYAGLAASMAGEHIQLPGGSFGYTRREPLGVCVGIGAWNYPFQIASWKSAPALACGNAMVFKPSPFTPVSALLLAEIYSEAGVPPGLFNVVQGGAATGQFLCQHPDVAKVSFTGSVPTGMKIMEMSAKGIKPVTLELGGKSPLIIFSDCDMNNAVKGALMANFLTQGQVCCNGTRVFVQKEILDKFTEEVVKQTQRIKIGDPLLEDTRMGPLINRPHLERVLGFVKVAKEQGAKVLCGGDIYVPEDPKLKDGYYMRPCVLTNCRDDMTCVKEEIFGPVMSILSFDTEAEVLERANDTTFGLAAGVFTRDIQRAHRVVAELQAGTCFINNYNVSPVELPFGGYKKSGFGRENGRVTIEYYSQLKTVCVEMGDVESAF
Sequence of UniProt P54252 (P54252 whole entry, looked up): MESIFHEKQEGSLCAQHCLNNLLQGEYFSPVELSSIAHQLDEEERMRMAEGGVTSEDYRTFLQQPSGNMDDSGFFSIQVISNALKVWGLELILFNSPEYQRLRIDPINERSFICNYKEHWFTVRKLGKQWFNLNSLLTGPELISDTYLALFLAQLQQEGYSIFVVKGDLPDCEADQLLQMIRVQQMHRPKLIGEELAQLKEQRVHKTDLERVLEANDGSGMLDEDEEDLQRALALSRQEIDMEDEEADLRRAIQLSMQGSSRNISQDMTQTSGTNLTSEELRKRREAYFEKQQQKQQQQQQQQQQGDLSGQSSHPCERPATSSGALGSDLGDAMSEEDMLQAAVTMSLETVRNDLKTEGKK
Sequence of UniProt Q7Z569 (Q7Z569 whole entry, looked up): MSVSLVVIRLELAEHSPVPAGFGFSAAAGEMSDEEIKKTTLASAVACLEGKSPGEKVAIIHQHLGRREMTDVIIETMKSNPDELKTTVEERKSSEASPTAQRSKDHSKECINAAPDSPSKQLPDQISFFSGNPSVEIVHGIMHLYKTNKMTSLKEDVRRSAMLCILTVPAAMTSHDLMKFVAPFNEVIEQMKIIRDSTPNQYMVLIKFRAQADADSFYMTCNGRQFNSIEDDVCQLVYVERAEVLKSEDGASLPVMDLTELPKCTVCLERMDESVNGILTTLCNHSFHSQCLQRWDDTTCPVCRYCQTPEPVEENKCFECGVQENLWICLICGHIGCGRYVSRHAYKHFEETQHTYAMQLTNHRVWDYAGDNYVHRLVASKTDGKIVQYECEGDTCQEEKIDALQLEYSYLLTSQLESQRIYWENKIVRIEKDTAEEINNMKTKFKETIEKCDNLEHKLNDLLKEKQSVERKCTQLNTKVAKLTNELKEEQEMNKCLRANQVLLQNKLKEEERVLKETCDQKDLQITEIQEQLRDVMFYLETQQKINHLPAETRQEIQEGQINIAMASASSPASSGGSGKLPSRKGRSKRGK
Sequence of UniProt O95433 (O95433 whole entry, looked up): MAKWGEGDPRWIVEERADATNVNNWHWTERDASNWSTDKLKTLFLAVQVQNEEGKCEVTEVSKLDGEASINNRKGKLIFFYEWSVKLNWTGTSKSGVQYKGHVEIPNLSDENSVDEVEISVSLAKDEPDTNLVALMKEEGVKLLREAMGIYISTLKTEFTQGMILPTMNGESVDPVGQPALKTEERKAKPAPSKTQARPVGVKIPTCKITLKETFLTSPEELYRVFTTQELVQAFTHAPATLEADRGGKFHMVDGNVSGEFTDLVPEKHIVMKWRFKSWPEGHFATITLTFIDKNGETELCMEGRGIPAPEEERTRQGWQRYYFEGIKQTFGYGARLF
Sequence of UniProt Q96P47 (Q96P47 whole entry, looked up): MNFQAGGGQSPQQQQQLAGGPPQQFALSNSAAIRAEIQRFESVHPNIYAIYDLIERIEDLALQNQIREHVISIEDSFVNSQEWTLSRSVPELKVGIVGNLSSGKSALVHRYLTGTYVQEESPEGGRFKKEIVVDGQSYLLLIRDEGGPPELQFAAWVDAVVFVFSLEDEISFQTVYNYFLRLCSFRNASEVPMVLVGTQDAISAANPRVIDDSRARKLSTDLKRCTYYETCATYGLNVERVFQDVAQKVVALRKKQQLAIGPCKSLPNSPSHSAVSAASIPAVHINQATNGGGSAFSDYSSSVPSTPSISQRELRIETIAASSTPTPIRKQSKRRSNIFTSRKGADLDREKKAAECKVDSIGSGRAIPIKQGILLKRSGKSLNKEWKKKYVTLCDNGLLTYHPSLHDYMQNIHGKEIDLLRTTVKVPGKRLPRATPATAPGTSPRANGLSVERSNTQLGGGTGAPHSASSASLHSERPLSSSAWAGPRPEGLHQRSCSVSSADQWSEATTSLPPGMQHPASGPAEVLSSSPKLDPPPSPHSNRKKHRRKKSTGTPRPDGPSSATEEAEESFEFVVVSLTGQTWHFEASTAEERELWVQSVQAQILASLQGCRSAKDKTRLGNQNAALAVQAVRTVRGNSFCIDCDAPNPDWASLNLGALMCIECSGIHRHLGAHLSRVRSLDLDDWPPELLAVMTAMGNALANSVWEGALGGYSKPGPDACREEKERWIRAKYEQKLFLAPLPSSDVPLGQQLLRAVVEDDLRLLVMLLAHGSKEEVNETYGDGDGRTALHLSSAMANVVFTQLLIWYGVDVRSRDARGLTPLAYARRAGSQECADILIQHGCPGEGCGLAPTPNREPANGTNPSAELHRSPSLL
Sequence of UniProt Q02252 (Q02252 whole entry, looked up): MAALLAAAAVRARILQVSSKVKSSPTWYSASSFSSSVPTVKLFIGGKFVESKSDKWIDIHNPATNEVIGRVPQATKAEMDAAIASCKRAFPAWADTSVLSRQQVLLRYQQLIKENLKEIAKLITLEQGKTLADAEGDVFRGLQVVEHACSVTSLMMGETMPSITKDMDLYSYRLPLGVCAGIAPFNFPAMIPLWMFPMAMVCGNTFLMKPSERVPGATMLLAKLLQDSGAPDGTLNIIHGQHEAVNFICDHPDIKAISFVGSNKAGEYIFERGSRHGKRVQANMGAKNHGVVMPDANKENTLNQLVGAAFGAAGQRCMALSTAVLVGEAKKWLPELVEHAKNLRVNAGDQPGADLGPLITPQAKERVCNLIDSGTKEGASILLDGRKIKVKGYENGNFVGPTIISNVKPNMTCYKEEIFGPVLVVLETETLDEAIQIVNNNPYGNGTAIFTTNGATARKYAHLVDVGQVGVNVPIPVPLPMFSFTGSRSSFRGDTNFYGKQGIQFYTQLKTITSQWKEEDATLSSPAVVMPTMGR
Sequence of UniProt Q9UEY8 (Q9UEY8 whole entry, looked up): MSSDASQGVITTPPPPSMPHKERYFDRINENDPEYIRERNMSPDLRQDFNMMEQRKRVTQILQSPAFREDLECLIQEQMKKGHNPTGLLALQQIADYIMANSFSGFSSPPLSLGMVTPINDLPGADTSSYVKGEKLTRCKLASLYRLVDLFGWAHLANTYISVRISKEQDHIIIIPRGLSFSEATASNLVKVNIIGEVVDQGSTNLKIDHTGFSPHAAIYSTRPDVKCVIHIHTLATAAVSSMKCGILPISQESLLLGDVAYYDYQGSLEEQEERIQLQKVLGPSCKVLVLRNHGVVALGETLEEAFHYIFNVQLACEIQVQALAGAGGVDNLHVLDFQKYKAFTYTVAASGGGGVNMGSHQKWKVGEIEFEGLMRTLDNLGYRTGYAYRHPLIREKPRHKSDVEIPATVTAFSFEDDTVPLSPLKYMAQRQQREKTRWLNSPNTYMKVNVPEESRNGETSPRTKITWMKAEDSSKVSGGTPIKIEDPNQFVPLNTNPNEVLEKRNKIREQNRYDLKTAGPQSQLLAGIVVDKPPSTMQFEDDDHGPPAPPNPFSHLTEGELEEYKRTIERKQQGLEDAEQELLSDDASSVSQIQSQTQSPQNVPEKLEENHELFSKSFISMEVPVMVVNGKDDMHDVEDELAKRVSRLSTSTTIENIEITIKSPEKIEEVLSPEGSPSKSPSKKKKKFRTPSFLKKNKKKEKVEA
Sequence of UniProt Q8N6S5 (Q8N6S5 whole entry, looked up): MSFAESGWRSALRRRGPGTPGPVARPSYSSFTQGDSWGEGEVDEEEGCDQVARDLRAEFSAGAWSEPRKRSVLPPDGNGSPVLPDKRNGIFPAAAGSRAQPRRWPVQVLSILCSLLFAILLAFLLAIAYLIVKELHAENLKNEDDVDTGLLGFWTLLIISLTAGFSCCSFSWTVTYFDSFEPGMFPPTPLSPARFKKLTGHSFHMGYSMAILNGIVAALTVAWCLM
Sequence of UniProt Q9UQB8 (Q9UQB8 whole entry, looked up): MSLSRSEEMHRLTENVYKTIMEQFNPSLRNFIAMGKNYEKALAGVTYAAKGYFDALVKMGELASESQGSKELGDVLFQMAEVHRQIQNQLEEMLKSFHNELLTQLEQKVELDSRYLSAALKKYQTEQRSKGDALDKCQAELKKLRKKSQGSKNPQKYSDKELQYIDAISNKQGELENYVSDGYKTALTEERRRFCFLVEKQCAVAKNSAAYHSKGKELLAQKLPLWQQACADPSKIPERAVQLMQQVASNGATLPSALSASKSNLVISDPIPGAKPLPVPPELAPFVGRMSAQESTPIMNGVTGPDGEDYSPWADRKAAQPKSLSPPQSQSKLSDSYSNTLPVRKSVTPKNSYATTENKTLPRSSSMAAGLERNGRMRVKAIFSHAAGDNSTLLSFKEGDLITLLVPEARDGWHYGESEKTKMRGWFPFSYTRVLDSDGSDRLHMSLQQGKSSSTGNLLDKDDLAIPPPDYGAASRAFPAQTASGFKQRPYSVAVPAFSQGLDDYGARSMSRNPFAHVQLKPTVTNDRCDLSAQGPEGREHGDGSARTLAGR
Sequence of UniProt P55957 (P55957 whole entry, looked up): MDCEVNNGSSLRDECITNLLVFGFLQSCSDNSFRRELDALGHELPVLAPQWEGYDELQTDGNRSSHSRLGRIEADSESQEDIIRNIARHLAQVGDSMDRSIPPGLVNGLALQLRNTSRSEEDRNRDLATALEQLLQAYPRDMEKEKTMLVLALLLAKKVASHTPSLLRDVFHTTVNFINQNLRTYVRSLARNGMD

log2 fold change, inactive:
BYSL (UniProt Q13895) -0.065
AKAP8L (UniProt Q9ULX6) 0.171
ARMC8 (UniProt Q8IUR7) -0.011
BRMS1 (UniProt Q9HCU9) 0.078
ALDH18A1 (UniProt P54886) -0.246
AKT1 (UniProt P31749) -0.04
ABHD17A isoform 2 (UniProt Q96GS6) -0.076
ABCC5 (UniProt O15440) 0.028
AP2A1 (UniProt O95782) 0.017
ACACB (UniProt O00763) -0.077
ARL3 (UniProt P36405) 0.008
ALG5 (UniProt Q9Y673) -0.005
ATIC (UniProt P31939) 0.045
ATP12A isoform 2 (UniProt P54707) -0.003
ACSL4 (UniProt O60488) 0.009
BRAP (UniProt Q7Z569) 0.002
ATP6V1F isoform 2 (UniProt Q16864) 0.027
ARHGAP1 (UniProt Q07960) 0.011
ANXA5 (UniProt P08758) 0.016
ALDH6A1 (UniProt Q02252) -0.028
ALDH9A1 isoform 3 (UniProt P49189) -0.017
ANKRD29 (UniProt Q8N6D5) -0.152
AHSA1 (UniProt O95433) -0.017
ATXN3 isoform 1 (UniProt P54252) 0.058
AKT2 (UniProt P31751) 0.005
APPL1 (UniProt Q9UKG1) 0.027
ATRN (UniProt O75882) 0.02
ATAD3A isoform 2 (UniProt Q9NVI7) 0.024
BCCIP (UniProt Q9P287) -0.036
ADAMTS5 (UniProt Q9UNA0) -0.145
AGAP3 isoform 4 (UniProt Q96P47) 0.036
BID isoform 2 (UniProt P55957) 0.025
BRD3 (UniProt Q15059) 0.033
BAIAP2 (UniProt Q9UQB8) -0.012
ARGLU1 (UniProt Q9NWB6) -0.013
ATAD3B (UniProt Q5T9A4) 0.058
ARL6IP6 (UniProt Q8N6S5) -0.091
ARL2BP (UniProt Q9Y2Y0) -0.06
ADD3 (UniProt Q9UEY8) 0.046
